According to PubChem BioAssay (NCATS):
Results filed as inconclusive are left out. Unmarked numbers belong to inactive results. Calls of active or inactive are those of the source. Calls follow the shape of the dose curve; as a rule, active = well fitted cell-killing curve with a large enough effect; inconclusive = small, poorly fitted or top-dose-only effect; inactive = flat fitted curve, though single readings scatter.

Test: Cell Viability - LYMP2-017 (AID 972); also: nearly all actives have a fitted effect of over 55% in size
Conditions: LYMP2-017 lymphoblastoid cell viability; series mostly up to 92.2 µM; activity change, negative = cytotoxicity: at the top concentration
From the text: NIH Chemical Genomics Center [NCGC]
NIH Molecular Libraries Screening Centers Network [MLSCN]
National Institutes of Environmental Health Sciences [NIEHS]
National Toxicology Program [NTP]
We have developed a 1536-well cell-based assay for quantitative high throughput screening (qHTS) against a number of cell lines to determine in vitro cytotoxicity of small molecules. This particular assay uses a human lymphoblastoid cell line (LYMP2-017) purchased from Coriell Institute for Medical Research.
NCGC Assay Protocol Summary:
The CellTiter-Glo luminescent cell viability assay (Promega) is a homogeneous method to measure the number of viable cells in culture. The end point readout of this assay is based on quantitation of intracellular ATP, an indicator of metabolic activity, using the luciferase reaction. Luciferase catalyzes the oxidation of beetle Luciferin to oxyluciferin and light in the presence of ATP. The luminescent signal is proportional to amount of ATP present.
Using the CellTiter-Glo luminescent cell viability assay, the amount of cellular ATP was measured in the lymphoblastoid cell line with complete culture medium following compound treatment for 24 hours. The assay was performed in opaque white Kalypsys 1536-well plates. In the screen, tetraoctylammonium bromide was used as positive control. Library compounds were measured for their ability to cause acute toxicity in the cell line, as reflected by a decrease in intracellular ATP levels, in a concentration-dependent manner. […] AC50 values were determined from concentration-response data modeled with the standard Hill equation.
qHTS protocol for CellTiter Glo lymphoblastoid cellular assay
[Step] [Parameter] [Value] [Description]
1. Reagent; 5 uL; 2500 lymphoblastoid cells/well
2. Time; 5 hr; 37 C incubation
4. Controls; 23 nL; Tetraoctylammonium bromide 6.4pM to 92 uM
5. Time; 24 hr; 37 C incubation
6. Reagent; 5 uL; CellTiter Glo reagent
7. Time; 30 min; Room Temperature
8. Detection; Luminescence; Viewlux plate reader
Keywords: cell viability, cytotoxicity, lymphoblastoid cell line, luminescence, NTPHTS, NTPHTS_NCGC, NIEHS, DSSTox, MLSMR, MLSCN, NIH Roadmap, qHTS, NCGC
% is scaled to controls: 0 for no effect and ±100 for the full control effect; potency is read from the fitted curve at half-maximal effect.

SMILES	activity change, negative = cytotoxicity	Potency
C=CCOCC1CO1 (stereo not given)	1.33%	–
ClCC(Cl)Cl	-3.11%	–
Brc1ccc(Oc2ccc(Br)cc2Br)c(Br)c1	-3.07%	–
Oc1cc(Cl)cc(Cl)c1	-0.263%	–
Nc1ccc2ccccc2c1	-8.99%	–
Cc1ccc([N+](=O)[O-])cc1	-13.3%	–
CCCCC(=O)Cl	-17.7%	–
CC(Cl)(Cl)Cl	-0.379%	–
FC(Cl)(Cl)Cl	-3.18%	–
CC(C)(C)c1ccccc1O	-9.12%	–
O=C(O)CCl	-3.26%	–
Oc1cccc(Cl)c1Cl	2.59%	–
C=CC(=O)OC	-8.47%	–
S=C1NCCN1	-16.3%	–
O=[N+]([O-])c1ccc(O)c([N+](=O)[O-])c1	-1.63%	–
CC(=O)NNc1ccccc1	8.58%	–
Clc1ccc(C(c2ccccc2Cl)C(Cl)(Cl)Cl)cc1 (stereo not given)	-20.5%	–
CN(C)c1ccccc1	-5.99%	–
CCCN(CCC)c1c([N+](=O)[O-])cc(C(F)(F)F)cc1[N+](=O)[O-]	-15.8%	–
C=CC#N	-5.13%	–

SMILES	activity change, negative = cytotoxicity	Potency
Nn1cnnc1	-17.5%	–
ClP(Cl)(Cl)(Cl)Cl	-25.4%	–
CCOP(=S)(OCC)Oc1nc(Cl)c(Cl)cc1Cl	-5.14%	–
CC(C)C#N	-2.69%	–
CCN(N=O)C(N)=O	-11%	–
OCCCCO	4.35%	–
ClCc1ccccc1	-3.05%	–
OCCBr	-12.9%	–
Clc1ccc(C(Cl)(Cl)Cl)c(Cl)c1	-1.7%	–
c1ccoc1	4.62%	–
Cl/C=C\Cl	-9.24%	–
BrCC(Br)(Br)Br	–	15.8 µM (active)
Cc1cc(C)cc(OP(=O)(Oc2cc(C)cc(C)c2)Oc2cc(C)cc(C)c2)c1	-11.5%	–
ClC=CCl	-5.39%	–
O=[N+]([O-])c1ccccc1O	-6.66%	–
CCCCC#N	-5.77%	–
CCCBr	7.02%	–
O=[N+]([O-])c1cc(Cl)c(Cl)cc1Cl	-11.3%	–
CCCCOC(=O)c1ccccc1N	-7.89%	–
O=P(OCCCl)(OCCCl)OCCCl	12.5%	–
